High-throughput results (PubChem BioAssay)
Vc quorum ag: induces V. cholerae light production without autoinducers; V. cholerae BH1578 lux reporter, luminescence, 6 h; activation, % at 18.7 µM; 350,000 tested, 0.16% active; AID 588436; in the data active means activation mostly above about 9.7%, no sharp cut-off; inconclusive means no clear call, values can overlap the other calls; inactive means mostly below about 3.7%
BoNT-F LC inh: BoNT F light chain protease inhibition; Multiplex microsphere protease cleavage assay, flow cytometry; inhibition, % at 10 µM; 360,000 tested, 0.22% active; AID 588497; in the data active means inhibition above about 35%, passing the limit was not always enough; inconclusive means no clear call, values can overlap the other calls; further: plate controls were buffer without enzyme for full effect and enzyme alone for no effect
Anthrax LF prot: inhibitors of Bacillus anthracis lethal factor protease; inhibition, % at 10 µM; AID 588501; multiplex microsphere protease cleavage assay, LF; 360,000 tested, 0.12% active; P15917; further: plate controls were buffer without enzyme for full effect and enzyme alone for no effect
Autofluor counter: compound fluorescence in toxin protease inhibitor counterscreen; compound autofluorescence counterscreen, microsphere flow cytometry; active compounds read high; fluorescence intensity (no concentration beside the values); 360,000 tested, 3.1% active; AID 624483; in the data active means fluorescence intensity above about 16000; inconclusive means no clear call, values can overlap the other calls
BoNT A protease: blocks Botulinum neurotoxin A light chain protease; multiplex microsphere protease substrate cleavage, flow cytometry; inhibition, % at 10 µM; 360,000 tested, 0.17% active; AID 588499; further: plate controls were buffer without enzyme for full effect and enzyme alone for no effect
* = called active by the depositor; i = inactive; ? = inconclusive; . = no result shown; ! = not confirmed by another sample. Only some compounds are listed: those with a hit (about 3.5% of all), similar ones and a draw of the others. Unless noted, no stated cut-off is given here; in the data, active means inhibition above about 30%; inconclusive means no clear call, values can overlap the other calls; inactive means below that.

SMILES | Vc quorum ag | BoNT-F LC inh | Anthrax LF prot | Autofluor counter | BoNT A protease
CCN=C(NC#N)SCc1c(F)cccc1Cl | 0.3 | -0.7 | 1.4 | 2365 | 0.4
CCn1c(COc2ccccc2)nnc1SCC(=O)CC(=O)Nc1ccccc1OC | i | 2.1 | -1.1 | 21864* | 1.8
CCC(=O)Nc1ccc(Oc2ccc3c(c2)C(=O)N(c2ccc(O)cc2)C3=O)cc1 | i | 1.0 | 0.0 | 21982* | ?
Cc1cccc(CSc2nnc(N)n2-c2ccccc2)c1 | 0.3 | -1.1 | -7.2 | 22675* | -1.2
COc1ccc(-n2nc(C(=O)NCc3ccco3)c3ccccc3c2=O)cc1 | i | 3.6 | -1.4 | 19127* | 4.9
COC(=O)Cc1c(C)nc2nc(NCc3ccc(Cl)cc3)[nH]n2c1=O | i | -4.5 | 0.7 | 9208 | 0.3
O=C(O)c1ccc2c(c1)C(=O)N(c1cccc3ccccc13)C2=O | 83.3* | 6.8 | 8.5 | 3029 | -2.6
N#C/C(=C\c1ccc(N2CCOCC2)c([N+](=O)[O-])c1)c1nc2ccccc2[nH]1 | -0.3 | -11.1 | 0.8 | 2111 | 0.2
Cc1cc(C(=O)N2CCCCCC2)cs1 | -0.2 | -2.0 | -4.2 | 23371* | -0.7
c1ccc(CCc2cccnc2)cc1 | -2.7 | 4.4 | -0.4 | 2891 | -0.3
Cc1ccc2c(c1)C(c1ccc(N3CCOCC3)cc1)=NNC(c1cccs1)=N2 | 10.5 | 0.7 | -2.5 | 20609* | 0.3
Cc1ccc(OCC(=O)N(Cc2ccc(N(C)C)cc2)C2CCS(=O)(=O)C2)cc1C (stereo unspecified) | -0.4 | ? | 26.6 | 3505 | 1.7
Cc1cc(C)n(-c2ncc3c(n2)N(C)CCOC3=O)n1 | -0.5 | -5.6 | -0.4 | 5448 | -0.4
CNC(=O)C[C@H]1C(=O)N(c2ccc(OC)cc2)C[C@@H]1C | -0.3 | -1.4 | 1.9 | 3698 | -0.4
Nc1ncnc2nc(SCCN3CCCCC3)[nH]c12 | -3.6 | -0.5 | -2.3 | 16379* | 0.3
O=Nc1c(O)n(Cc2ccc(Cl)cc2)c2ccccc12 | 225.8* | -26.1 | -4.8 | 3605 | -1.0
Cc1c(N=Cc2ccc(-c3ccc(Cl)cc3)o2)c(=O)n(-c2ccccc2)n1C | -0.4 | -12.4 | -5.2 | 2587 | -0.9
Cc1cc(CNC(=O)c2cc(COc3c(F)cccc3F)on2)nn1C | i | 0.1 | 0.5 | 2443 | -0.2
CN(C)c1oc(/C=C/c2cccs2)nc1S(=O)(=O)c1ccccc1 | i | 8.2 | 0.1 | 5485 | 1.2
Cc1ccc(Sc2ccc(CN3CCCCC3)cc2[N+](=O)[O-])cc1 | -0.2 | -1.4 | -2.8 | 3266 | 0.0
O=C(O)/C=C/C(=O)NNC(=O)c1ccccc1Br | i | 6.2 | -15.8 | 20690* | 4.7
Cc1cc(C)c2[nH]c(=O)c(CN(CC3CCCO3)S(=O)(=O)c3ccc4c(c3)OCCO4)cc2c1 (stereo unspecified) | 0.8 | 7.0 | -7.4 | 21471* | 7.0
CCOC(=O)c1nn(-c2ccc(Br)cc2)cc1C(=O)c1cccc2ccccc12 | i | -4.3 | 2.1 | 20527* | -1.6
COc1ccc(/C=N/n2cnnc2)cc1COc1ccccn1 | -0.3 | -0.9 | -1.2 | 23503* | -1.1
CCOC(=O)N1CCN(C(=O)CSCc2nc(-c3ccccc3C)oc2C)CC1 | 3.8 | -2.6 | -4.3 | 16597* | -0.8
SMILES | Vc quorum ag | BoNT-F LC inh | Anthrax LF prot | Autofluor counter | BoNT A protease
CCCCCCSc1ccc([C@@H]2[C@@H]3C(=O)N(C)C(=O)[C@@H]3[C@]3(C(=O)OC)CCCCN23)cc1 | -0.9 | -8.6 | -2.8 | 3796 | -0.3
O=C(Nc1ccc2c(c1)OCCO2)C1c2ccccc2OCC(=O)N1Cc1cccnc1 (stereo unspecified) | . | 1.0 | 3.0 | 5834 | 0.0
CCSc1nnc([C@@H](N)Cc2c[nH]c3ccccc23)o1 | -0.3 | -15.6 | -10.5 | 9078 | -0.9
CCOc1ccc(/C(O)=C2\C(=O)C(=O)N(CCOCCO)C2c2ccccc2OC)cc1 (stereo unspecified) | -1.7 | -2.0 | -0.7 | 23386* | ?
CCSc1nnc(NC(=O)c2csc3c2CCCC3)s1 | i | 1.1 | -1.1 | 22354* | 0.2
CCN1C[C@@H]2[C@@H]3C(=O)N(C)C(=O)[C@@H]3[C@](Cc3ccccc3)(C1=O)N2C(=O)c1ccc(Cl)c(Cl)c1 | -0.5 | 1.4 | -3.5 | 4116 | -0.2
Cc1occc1C(=O)NNC1=CC(=O)CC(C)(C)C1 | 1.1 | -3.6 | -0.4 | 2080 | -0.9
CC1(C)C2CC=C(CN3CCC(O)CC3)C1C2 (stereo unspecified) | -2.6 | 0.0 | -2.5 | 16149* | ?
Cc1ccc(-c2n[nH]c(=O)c3ccccc23)cc1S(=O)(=O)NCCN1CCOCC1 | -0.3 | 8.7 | 0.7 | 3844 | 0.1
Cn1nnnc1SCCNCc1ccccc1OCc1ccc(F)cc1 | -0.1 | -1.4 | -2.4 | 4558 | -0.3
Cc1cccc2nc(Cn3c(=O)n(CCC(=O)NCc4ccco4)c(=O)c4sccc43)cc(=O)n12 | -0.7 | 8.6 | -2.5 | 20173* | 9.9
COc1ccc(OC)c(C=NNC(=O)c2ccccc2NS(=O)(=O)c2cccs2)c1 | -0.2 | -12.0 | -0.1 | 4012 | -0.8
Cc1ccc(C)c(Cc2c(C)nc3c(C(=O)N4CCOCC4)cnn3c2C)c1 | 0.7 | 3.7 | -0.7 | 22707* | 1.9
CCOc1ccccc1CNC(=O)C1CCCN(c2nnc(C)c3c(C)n(-c4ccccc4)nc23)C1 (stereo unspecified) | -0.4 | 13.5 | 2.1 | 19018* | -7.8
CCN(CC)c1nc2ccccc2nc1-n1nc(C)cc1C | -0.7 | 0.2 | -1.8 | 24280* | ?
O=C(Nc1ccccn1)C1CCN(S(=O)(=O)c2cccs2)CC1 | -1.9 | -3.9 | 0.5 | 9759 | -0.6
CCc1ccc2c(c1)C(c1ccc(N3CCOCC3)cc1)=NNC(c1ccncc1)=N2 | i | -5.1 | 2.6 | 4664 | -0.9
Cc1n[nH]c(=O)c2c(NC(=O)CSc3nncs3)oc(C)c12 | -0.7 | 2.7 | -1.4 | 6333 | -0.4
Cc1ccc(C)n1Cc1ccc(C(=O)O)cc1 | 0.1 | 2.7 | -2.3 | 24761* | -4.3
CCOC(=O)C(=CNc1ccc(Cl)cn1)C(=O)OCC | 0.0 | 0.7 | 6.5 | 5193 | 0.4
O=C(Nc1cccc(Cl)c1)OC1CCCCc2cccnc21 (stereo unspecified) | i | -4.4 | -8.5 | 6207 | 0.4
O=S(=O)(c1cccc(-c2nc3ccccc3s2)c1)N1CCCC1 | -0.2 | -5.2 | -2.6 | 23878* | -1.8
O=C(Nc1ccn(Cc2c(F)c(F)c(F)c(F)c2F)n1)c1cccc(Cn2cc([N+](=O)[O-])cn2)c1 | i | -8.2 | -4.8 | 7985 | 0.3
Brc1cccc(Cn2c(-c3cncs3)nc3ccccc32)c1 | -3.1 | -2.3 | -2.0 | 22203* | ?
COC(=O)c1sccc1NC(=O)CC1C(=O)NCCN1C(=O)Nc1cc(Cl)ccc1OC (stereo unspecified) | 0.9 | -7.1 | -9.2 | 5166 | 0.7
SMILES | Vc quorum ag | BoNT-F LC inh | Anthrax LF prot | Autofluor counter | BoNT A protease
COc1cccc2[nH]c3c(N4CCC(C)CC4)ncnc3c12 | -0.2 | -3.8 | -0.2 | 23249* | 0.3
CC1(C)C(=O)OC(c2cccs2)C(C)(C)C1=O (stereo unspecified) | i | -0.4 | -5.2 | 19729* | -0.1
CCCCn1cnc2c1c(=O)n(C)c(=O)n2C | 2.6 | -7.2 | -3.4 | 23846* | -3.2
CC(=O)c1cccc(NC(=O)c2cc(S(=O)(=O)N3CCCCC3)ccc2N2CCOCC2)c1 | -7.7 | -3.4 | 1.5 | 3813 | -0.1
CCC(=O)Oc1ccc(C(=O)Nc2ccc3c(c2)C(=O)N(C2CCCCC2)C3=O)cc1 | i | 3.5 | -4.1 | 19149* | 3.3
COCOc1cc(O)c(C(=O)/C=C/c2ccccc2)c(OCOC)c1 | -0.5 | -8.2 | -12.2 | 4345 | -1.3
